Shown are actives, neighbours in structure and some others; about 3% of the full set was active somewhere.
SENP6 block – inhibitors of human SENP6 protease | Q9GZR1 | inhibition, % at 10 µM | 330,000 compounds, 1.8% hits | Recombinant SENP6 catalytic domain, aminoluciferin luminescence;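 active means inhibition above about 50% at the single tested dose, limit read from the data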
SENP8 block-1 – blocks the human protease SENP8 | 330,000 compounds, 1.2% hits | purified SENP8, Z-RLRGG-aminoluciferin cleavage, luminescence | inhibition, % at 10 µM; in the data active means inhibition above about 50%
Target sequence (Q96LD8 whole entry, looked up): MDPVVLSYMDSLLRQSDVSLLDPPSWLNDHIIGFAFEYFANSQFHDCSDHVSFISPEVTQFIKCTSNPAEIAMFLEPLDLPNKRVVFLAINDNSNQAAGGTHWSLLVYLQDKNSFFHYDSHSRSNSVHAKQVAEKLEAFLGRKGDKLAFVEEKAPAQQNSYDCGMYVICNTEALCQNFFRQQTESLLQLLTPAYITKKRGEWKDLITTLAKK
PPC-1+TRAIL kill – PPC-1 cancer cell killing with TRAIL present. PPC-1 cells + TRAIL, ATPLite viability luminescence. cell killing (% activity), % at 4 µM or 5 µM. 220,000 compounds, 0.41% hits. AID 1443;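 active means cell killing above 50% in the first pass at 4 µM, then a duplicate retest at 5 µM averaging 50% or more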
SENP8 block-2 – inhibitors of human SENP8 protease. recombinant SENP8, Nedd8 substrate fluorescence. inhibition, % at 20 µM. AID 602440. 360,000 compounds, 0.64% hits; in the data active means inhibition mostly above about 40%, no sharp cut-off; inactive means mostly below about 27%
SENP7 inh – SENP7 protease inhibition; recombinant SENP7, Z-RLRGG-aminoluciferin luminescence, 40 min; inhibition, % at 5 µM; 330,000 compounds, 1.5% hits;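 active means inhibition above about 50% at the single test dose, limit read from the data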
Target sequence (Q9BQF6 706-1050 limits assumed): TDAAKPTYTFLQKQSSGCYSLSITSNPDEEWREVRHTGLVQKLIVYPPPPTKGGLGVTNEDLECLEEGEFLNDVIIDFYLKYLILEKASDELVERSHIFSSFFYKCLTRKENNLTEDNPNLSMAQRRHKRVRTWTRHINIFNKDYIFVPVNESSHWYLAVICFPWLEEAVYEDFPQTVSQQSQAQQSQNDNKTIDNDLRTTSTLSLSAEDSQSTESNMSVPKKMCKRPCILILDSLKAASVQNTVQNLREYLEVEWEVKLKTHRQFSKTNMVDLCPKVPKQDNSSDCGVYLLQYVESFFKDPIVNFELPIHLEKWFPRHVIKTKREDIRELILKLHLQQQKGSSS
C8 TRAIL sens – caspase-8 TRAIL sensitization. NB7+C8 cells + TRAIL, ATPlite viability luminescence. inhibition (viability loss, TRAIL sensitization), % at 10 µM. 360,000 compounds, 1% hits;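 active means compounds causing at least 50% loss of cell viability in the single-dose screen, relative to plate controls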
Numbers stand for hits.

For CN(C)c1ccc(C(=O)Nc2cccc(S(=O)(=O)NC3=NCCCCC3)c2)cc1 the results were SENP6 block inactive, SENP8 block-1 inactive, SENP8 block-2 inactive, SENP7 inh inactive and C8 TRAIL sens inactive.
Screening CSc1ncccc1C(=O)Nc1cccc(S(=O)(=O)N2CCCCCC2)c1 returned SENP6 block inactive, SENP8 block-1 inactive, SENP8 block-2 inactive, SENP7 inh inactive and C8 TRAIL sens inactive.
For CCCCCCCCCCCCCCCC[n+]1ccccc1 the results were SENP8 block-2 inactive and C8 TRAIL sens 94.7.
Screening CCOC(=O)c1cnc2cc(-c3ccc(C)cc3)nn2c1C returned SENP8 block-2 inactive and C8 TRAIL sens inactive.
Screening CCc1cc2c(COC(=O)c3cc(S(=O)(=O)N4CCOCC4)ccc3F)cc(=O)oc2cc1O returned SENP6 block inactive, SENP8 block-1 inactive, SENP8 block-2 inactive, SENP7 inh inactive and C8 TRAIL sens 75.
O=C(OCc1ccc(O)cc1)c1c(-c2ccsc2)oc2ccc(N3CCOCC3)cc12 was read as SENP6 block inactive, SENP8 block-1 inactive, SENP8 block-2 inactive, SENP7 inh inactive and C8 TRAIL sens inactive.
For Cc1ccccc1S(=O)(=O)Cc1ccc(C(=O)NCCCN2CCC(C)CC2)o1 the results were SENP6 block inactive, SENP8 block-1 inactive, SENP8 block-2 inactive, SENP7 inh inactive and C8 TRAIL sens inactive.
Screening Cc1cc(NC(=O)CSc2nnc(-c3ccc4c(c3)OCCO4)o2)no1 returned SENP6 block inactive, SENP8 block-1 inactive, PPC-1+TRAIL kill inactive, SENP8 block-2 inactive, SENP7 inh inactive and C8 TRAIL sens 49.
COc1ccc(/C=C2/Sc3ccc(C(=O)NCCN4CCCCCC4)cc3NC2=O)cc1 was read as SENP6 block inactive, SENP8 block-1 inactive, SENP8 block-2 inactive, SENP7 inh inactive and C8 TRAIL sens 79.
`COc1ccc(N2CCN(C(CNS(=O)(=O)c3cccs3)c3cccnc3)CC2)cc1` (stereo unspecified) gave SENP6 block inactive, SENP8 block-1 inactive, PPC-1+TRAIL kill inactive, SENP8 block-2 41.9, SENP7 inh inactive and C8 TRAIL sens inactive.
COc1cccc2sc(N(CCCN(C)C)C(=O)c3ccc(S(=O)(=O)N4CCc5ccccc5C4)cc3)nc12 was read as SENP6 block inactive, SENP8 block-1 inactive, SENP8 block-2 inactive, SENP7 inh inactive and C8 TRAIL sens 83.
O=C(N/N=C/c1ccc[nH]1)c1ccc(COc2cccc3cccnc23)cc1 was read as SENP6 block inactive, SENP8 block-1 inactive, PPC-1+TRAIL kill inactive, SENP8 block-2 inactive, SENP7 inh inactive and C8 TRAIL sens 63.
Screening CCN(C[C@H]1N[C@@](CC)(C(=O)OC)[C@H]2C(=O)N(C)C(=O)[C@@H]12)S(=O)(=O)c1ccc(OC(F)(F)F)cc1 returned SENP6 block inactive, SENP8 block-1 inactive, SENP8 block-2 inactive, SENP7 inh inactive and C8 TRAIL sens inactive.
For Cc1cc(/C=C(\C#N)c2nc3ccccc3[nH]2)c(C)n1C the results were SENP6 block inactive, SENP8 block-1 inactive, PPC-1+TRAIL kill inactive, SENP8 block-2 inactive, SENP7 inh inactive and C8 TRAIL sens 77.9.
For CCOc1ncccc1C(=O)Nc1ccc(S(=O)(=O)N2CC(C)CC(C)C2)cc1 (stereo unspecified) the results were SENP6 block inactive, SENP8 block-1 inactive, SENP8 block-2 inactive, SENP7 inh inactive and C8 TRAIL sens inactive.
Screening O=c1c2c([nH]c3ccccc13)CCCCCC2 returned SENP6 block inactive, SENP8 block-1 inactive, PPC-1+TRAIL kill inactive, SENP8 block-2 inactive, SENP7 inh inactive and C8 TRAIL sens inactive.
Screening Fc1ccc(-c2nnc(-c3ccc4ccccc4c3)o2)cc1 returned SENP8 block-2 inactive and C8 TRAIL sens inactive.
For Cc1ccc(Nc2nnc(SCC(=O)c3c(N)n(C4CC4)c(=O)[nH]c3=O)s2)cc1C the results were SENP6 block inactive, SENP8 block-1 inactive, SENP8 block-2 inactive, SENP7 inh inactive and C8 TRAIL sens 55.
For CC(C)[C@H](N[C@@H](C)c1ccccc1)c1c(O)ccc2ccccc12 the results were SENP6 block inactive, SENP8 block-1 inactive, SENP8 block-2 inactive, SENP7 inh inactive and C8 TRAIL sens inactive.
CCOC(=O)c1c(NC(=O)COc2ccccc2OCC)sc2c1CC(C)(C)NC2(C)C was read as SENP6 block inactive, SENP8 block-1 inactive, SENP8 block-2 inactive, SENP7 inh inactive and C8 TRAIL sens 91.
`CCc1cc(=O)[nH]c(-n2[nH]c(-c3ccccc3)cc2=O)n1` gave SENP6 block inactive, SENP8 block-1 inactive, PPC-1+TRAIL kill inactive, SENP8 block-2 inactive, SENP7 inh inactive and C8 TRAIL sens inactive.
CCCCCCCN(C(=O)CCl)c1ccccc1C was read as SENP6 block inactive, SENP8 block-1 inactive, PPC-1+TRAIL kill inactive, SENP8 block-2 inactive, SENP7 inh inactive and C8 TRAIL sens 88.
CCc1nn(C(CC)C(=O)NCc2cccc(OC)c2OC)c(=O)c2cc3occc3n12 (stereo unspecified) was read as SENP6 block inactive, SENP8 block-1 inactive, SENP8 block-2 inactive, SENP7 inh inactive and C8 TRAIL sens inactive.
Screening COc1ccc(CCNC(=O)[C@H](CC(C)C)NC(=O)N2CCn3c2nc2ccccc23)cc1OC returned SENP6 block inactive, SENP8 block-1 inactive, SENP8 block-2 inactive, SENP7 inh inactive and C8 TRAIL sens inactive.
`O=C(Nc1ncnc2c1C(c1ccccc1)c1c(ccc3ccccc13)O2)c1ccccc1` (stereo unspecified) gave SENP6 block inactive, SENP8 block-1 inactive, SENP8 block-2 inactive, SENP7 inh inactive and C8 TRAIL sens 59.
`O=C(/C=C/c1cccs1)N1CCc2ccccc21` gave SENP6 block inactive, SENP8 block-1 93.4, PPC-1+TRAIL kill 58.4, SENP8 block-2 inactive, SENP7 inh 97.8 and C8 TRAIL sens 55.5.
Cc1ccc(C(=O)Oc2ccc(C(=O)COC(=O)c3cnccn3)cc2)cc1 was read as SENP6 block inactive, SENP8 block-1 inactive, PPC-1+TRAIL kill inactive, SENP8 block-2 inactive, SENP7 inh inactive and C8 TRAIL sens 51.
Screening COc1cc(C2CC(c3cccs3)=NN2C(=O)CCl)ccc1OC(F)F (stereo unspecified) returned SENP6 block inactive, SENP8 block-1 inactive, SENP8 block-2 inactive, SENP7 inh inactive and C8 TRAIL sens 95.4.
CCN1C(=O)/C(=C\N2CCCCCC2)SC1=S was read as SENP6 block inactive, SENP8 block-1 inactive, PPC-1+TRAIL kill inactive, SENP8 block-2 46, SENP7 inh inactive and C8 TRAIL sens inactive.
Screening CCCCOC(=O)Nc1ccc(S(=O)(=O)Nc2nc(C)cc(C)n2)cc1 returned SENP6 block inactive, SENP8 block-1 inactive, PPC-1+TRAIL kill inactive, SENP8 block-2 inactive, SENP7 inh inactive and C8 TRAIL sens inactive.
Screening O=Nc1c(O)c2ccccc2c2ccccc12 returned SENP8 block-2 inactive and C8 TRAIL sens 91.9.
For CCOC(=O)c1sc(NC(=O)c2cccs2)nc1C the results were PPC-1+TRAIL kill inactive, SENP8 block-2 inactive and C8 TRAIL sens inactive.

Bioassay records as filed in PubChem BioAssay.
